# According to PubChem BioAssay AID1159580 (chemical genetic matrix, 2015):
# About 2,000 (36%) of roughly 5,500 compounds were called active. Inconclusive results (about 18%) are left out. This is one part of the list. Values without a mark were called inactive. No stated cut-off is given here; in the data, active means normalized growth mostly below about 0.91 (no sharp cut-off); inconclusive means no clear call, values can overlap the other calls; inactive means mostly above about 0.92.
# Experiment: chemical genetic growth profiling, strain panel (AID 1159580);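 further: tested at 20 µM; growth read once vehicle control cultures reached saturation at 30 °C; 1 = growth at the plate median or of vehicle wells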
# Details: S. cerevisiae deletion strains, growth OD
structure (smiles),measurement,setting,value
O=C(Oc1cccc2[nH]ccc12)c1ccc(C(F)(F)F)cc1,normalized growth,"locus YAR019C, strain CDC15, stronger effect = lower value",0.968
same,normalized growth,"locus YBL105C, strain PKC1, stronger effect = lower value",0.97
same,normalized growth,"locus YBR135W, strain CKS1, stronger effect = lower value",0.974
same,normalized growth,"locus YBR136W, strain MEC1, stronger effect = lower value",0.968
same,normalized growth,"locus YBR160W, strain CDC28, stronger effect = lower value",0.974
same,normalized growth,"locus YDL017W, strain CDC7, stronger effect = lower value",0.965
same,normalized growth,"locus YDL028C, strain MPS1, stronger effect = lower value",0.974
same,normalized growth,"locus YDL101C, strain DUN1, stronger effect = lower value",0.984
same,normalized growth,"locus YDL108W, strain KIN28, stronger effect = lower value",0.971
same,normalized growth,"locus YDL132W, strain cdc53, stronger effect = lower value",0.973
same,normalized growth,"locus YDL214C, strain PRR2, stronger effect = lower value",0.82
same,normalized growth,"locus YDR052C, strain DBF4, stronger effect = lower value",0.972
same,normalized growth,"locus YDR054C, strain cdc34, stronger effect = lower value",0.961
same,normalized growth,"locus YDR226W, strain ADK1, stronger effect = lower value",0.956
same,normalized growth,"locus YDR477W, strain SNF1, stronger effect = lower value",0.814
same,normalized growth,"locus YER123W, strain YCK3, stronger effect = lower value",0.702
same,normalized growth,"locus YER133W, strain GLC7, stronger effect = lower value",0.775
same,normalized growth,"locus YFL009W, strain cdc4, stronger effect = lower value",0.966
same,normalized growth,"locus YFL029C, strain CAK1, stronger effect = lower value",0.968
same,normalized growth,"locus YFR003C, strain YPI1, stronger effect = lower value",0.966
same,normalized growth,"locus YFR019W, strain FAB1, stronger effect = lower value",0.855
same,normalized growth,"locus YFR028C, strain CDC14, stronger effect = lower value",0.955
same,normalized growth,"locus YGR040W, strain KSS1, stronger effect = lower value",0.805
same,normalized growth,"locus YGR052W, strain FMP48, stronger effect = lower value",0.763
same,normalized growth,"locus YGR092W, strain DBF2, stronger effect = lower value",0.634
same,normalized growth,"locus YHR030C, strain SLT2, stronger effect = lower value",0.454 (active)
same,normalized growth,"locus YHR079C, strain IRE1, stronger effect = lower value",0.607
same,normalized growth,"locus YHR082C, strain KSP1, stronger effect = lower value",0.857
same,normalized growth,"locus YHR205W, strain SCH9, stronger effect = lower value",0.862
same,normalized growth,"locus YIL147C, strain SLN1, stronger effect = lower value",0.962
same,normalized growth,"locus YJL095W, strain BCK1, stronger effect = lower value",0.645
same,normalized growth,"locus YJL128C, strain PBS2, stronger effect = lower value",0.933
same,normalized growth,"locus YJL157C, strain FAR1, stronger effect = lower value",0.807
same,normalized growth,"locus YJR016C, strain ILV3, stronger effect = lower value",0.966
same,normalized growth,"locus YJR066W, strain TOR1 (second series), stronger effect = lower value",0.699
same,normalized growth,"locus YJR066W, strain TOR1, stronger effect = lower value",0.679
same,normalized growth,"locus YKL048C, strain ELM1, stronger effect = lower value",0.786 (active)
same,normalized growth,"locus YKL067W, strain YNK1, stronger effect = lower value",0.827
same,normalized growth,"locus YKL101W, strain HSL1, stronger effect = lower value",0.788
same,normalized growth,"locus YKL193C, strain SDS22, stronger effect = lower value",0.964
same,normalized growth,"locus YKL203C, strain TOR2, stronger effect = lower value",0.831
same,normalized growth,"locus YLR113W, strain HOG1, stronger effect = lower value",0.754 (active)
same,normalized growth,"locus YLR133W, strain CKI1, stronger effect = lower value",0.822
same,normalized growth,"locus YLR403W, strain SFP1, stronger effect = lower value",0.831
same,normalized growth,"locus YML070W, strain DAK1, stronger effect = lower value",0.791
same,normalized growth,"locus YMR001C, strain CDC5, stronger effect = lower value",0.964
same,normalized growth,"locus YMR205C, strain PFK2 (second series), stronger effect = lower value",0.862
same,normalized growth,"locus YMR277W, strain FCP1, stronger effect = lower value",0.96
same,normalized growth,"locus YNL006W, strain LST8, stronger effect = lower value",0.969
same,normalized growth,"locus YNL020C, strain ARK1, stronger effect = lower value",0.763
same,normalized growth,"locus YNL161W, strain CBK1, stronger effect = lower value",0.987
same,normalized growth,"locus YNL183C, strain NPR1, stronger effect = lower value",0.769
same,normalized growth,"locus YNL207W, strain RIO2, stronger effect = lower value",0.97
same,normalized growth,"locus YNL222W, strain SSU72, stronger effect = lower value",0.976
same,normalized growth,"locus YNL307C, strain MCK1 (second series), stronger effect = lower value",0.859
same,normalized growth,"locus YOL078W, strain AVO1, stronger effect = lower value",0.978
same,normalized growth,"locus YOL136C, strain PFK27, stronger effect = lower value",0.815
same,normalized growth,"locus YOR061W, strain CKA2, stronger effect = lower value",0.603 (active)
same,normalized growth,"locus YOR119C, strain RIO1, stronger effect = lower value",0.887
same,normalized growth,"locus YOR231W, strain MKK1, stronger effect = lower value",0.755
same,normalized growth,"locus YOR329C, strain SCD5, stronger effect = lower value",0.97
same,normalized growth,"locus YPL031C, strain PHO85, stronger effect = lower value",0.809
same,normalized growth,"locus YPL153C, strain RAD53, stronger effect = lower value",0.757
same,normalized growth,"locus YPL204W, strain HRR25, stronger effect = lower value",0.778
same,normalized growth,"locus YPL209C, strain IPL1, stronger effect = lower value",0.965
same,normalized growth,"locus YPL256C, strain CLN2, stronger effect = lower value",0.75 (active)
same,normalized growth,"locus YPR025C, strain CCL1, stronger effect = lower value",0.975
same,normalized growth,"locus YPR106W, strain ISR1, stronger effect = lower value",0.972
same,normalized growth,"locus YPR111W, strain DBF20, stronger effect = lower value",0.937
same,normalized growth,"strain NNK1, stronger effect = lower value",0.961
same,normalized growth,"strain TSCII, stronger effect = lower value",0.967
